# In the library only some 4.1% were active in any assay of this set; here they are far more common.
# AMA1-RON2 inh – disrupts binding of P. falciparum AMA1 to RON2 | AlphaScreen AMA1-biotinylated RON2 peptide binding | actives 0.2% (n = 360,000) | Potency, µM (series often up to 58.2 µM), most hits filed as inhibitors | AID 720542; also: nearly all actives have a fitted effect of over 45% in size
#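 AMA1 (3D7) with his tag at 25 nM final met compounds first, then biotinylated RON2 peptide at 25 nM; detection used donor plus acceptor beads, 10 µg/mL apiece, read by AlphaScreen after 30 min at room temperature.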
# FMDV inh – blocks foot and mouth disease virus; Potency, µM (series often up to 57.9 µM), actives largely listed as inhibitors; FMDV antiviral cell-based qHTS; actives 1.2% (n = 410,000); AID 1159524; calls by dose curve; tested in HEK293T cells; also: read-out not given here; nearly all actives have a fitted effect of over 45% in size
# AmpC no deterg – blocks E. coli AmpC beta-lactamase in detergent-free assay; AmpC nitrocefin hydrolysis, absorbance 480 nm, 0.0001% Triton; AID 485341; P00811; actives 0.52% (n = 330,000); Potency, µM (doses to about 57.1 µM), actives largely listed as inhibitors; also: nearly all actives have a fitted effect of over 20% in size
# Target sequence (P00811 whole entry, looked up): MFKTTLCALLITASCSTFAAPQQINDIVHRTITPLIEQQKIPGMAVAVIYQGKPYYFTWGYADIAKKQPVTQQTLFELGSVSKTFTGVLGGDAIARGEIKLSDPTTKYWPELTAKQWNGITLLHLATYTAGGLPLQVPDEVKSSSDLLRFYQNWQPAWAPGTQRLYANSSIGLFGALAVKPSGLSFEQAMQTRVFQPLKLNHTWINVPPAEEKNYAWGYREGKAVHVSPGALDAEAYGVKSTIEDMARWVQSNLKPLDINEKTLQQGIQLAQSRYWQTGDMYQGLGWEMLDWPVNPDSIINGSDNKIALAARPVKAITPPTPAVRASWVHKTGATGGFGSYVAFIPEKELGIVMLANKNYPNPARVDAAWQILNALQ
#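 20 mM phosphate pH 7.0 + 0.01% (detergent screen) or 0.0001% Triton X-100; 5.3 nM AmpC reagent; cpd preinc 15 min RT; nitrocefin (800 uM stock) to start; A480 q20 s × 4 min; Activity was normalised to no-enzyme and no-compound control wells.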
# AmpC detergent – blocks E. coli AmpC beta-lactamase in detergent assay; P00811; AmpC hydrolysis of nitrocefin, absorbance 480 nm, 0.01% Triton; Potency, µM (series often up to 114 µM), most hits filed as inhibitors; actives 0.041% (n = 370,000); also: nearly all actives have a fitted effect of over 25% in size
#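 20 mM phosphate pH 7.0 + 0.01% (detergent screen) or 0.0001% Triton X-100; 5.3 nM AmpC reagent; cpd preinc 15 min RT; nitrocefin (800 uM stock) to start; A480 q20 s × 4 min; Activity was normalised to no-enzyme and no-compound control wells.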
# Sm TGR inh – inhibitors of Schistosoma mansoni thioredoxin glutathione reductase. purified TGR, DTNB reduction, TNB absorbance 405 nm. Potency, µM (series often up to 114 µM), actives largely listed as inhibitors. actives 3% (n = 360,000). AID 485364; also: nearly all actives have a fitted effect of over 60% in size
#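 TGR 20 nM + NADPH 100 uM (dispensed conc.), cpd preinc 15 min RT; start with NADPH (500 uM addition) then DTNB (15 mM addition). Kinetic TNB absorbance, 405 nm filter. Four-parameter Hill fit across titration.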
# A number is an active result; . = inactive; ? = inconclusive; / = no result given; [ ] = another dose, or the depositor's remark. Unless noted, calls follow the shape of the dose curve; as a rule, active = well fitted curve in the direction sought with a large enough effect; inconclusive = small, poorly fitted or top-dose-only effect, or another doubt; inactive = no such curve, though single readings can be large; an effect the other way counts as inactive or inconclusive.
SMILES,AMA1-RON2 inh,FMDV inh,AmpC no deterg,AmpC detergent,Sm TGR inh
CCC1(C2CCN(C(=O)c3coc4c3C(=O)CCC4)CC2)NC(=O)N(CCc2scnc2C)C1=O (centres undefined),/,.,/,/,/
O=C(NCc1cccc(Cl)c1)C1CCN(c2nn3cc(-c4ccc(F)cc4)nc3s2)CC1,/,.,/,.,.
Cc1ccc(C(C)CCN2CCC(n3nccc3NC(=O)c3ccccc3)CC2)o1 (centres undefined),.,.,.,?,35.5µM
Cc1ccc(CN2CCN(/N=C/c3ccc(C)s3)CC2)cc1,25µM,.,.,?,.
COc1ccc(OC)c2sc(NC(=O)c3ccc(S(=O)(=O)N4CCOCC4)cc3)nc12,.,.,7.1µM,?,.
COc1ccc(CC(=O)NCc2ccc3c(c2)CCN3C(=O)c2cccc(C)c2)cc1,/,?,/,.,.
O=S(=O)(NCCc1ccc(Cl)cc1)c1ccc(N2CCCCS2(=O)=O)cc1,/,.,/,.,.
C=CC[C@]12CC=CC(=O)[C@@]1(O)O[C@H](c1ccc(OC)c(OC)c1)[C@H]2C,.,20µM,/,/,/
Cc1ccc2c(c1)C(=O)[C@@]1(O)CCN(c3ccccc3)C1=N2,/,.,/,/,/
O=C1NC(=S)NC(=O)C1=Cc1cccc2cc3ccccc3cc12,.,10µM,.,.,?
COc1cccc(-c2nc(CS(=O)CC(=O)N3CCN(c4cccc(C(F)(F)F)c4)CC3)c(C)o2)c1 (centres undefined),/,?,/,.,?
CC1CCC/C(=N\NS(=O)(=O)c2ccccc2)C1 (centres undefined),.,.,.,.,?
COc1cccc(C(=O)Nc2c(C(N)=O)oc3ccccc23)c1,.,.,7.1µM,?,.
Cn1cnc([N+](=O)[O-])c1S(=O)(=O)Oc1cccc2ccccc12,.,22.4µM,/,/,/
CCOc1ccc(C(c2c(O)cc(C)n(Cc3ccco3)c2=O)N2CCN(C)CC2)cc1 (centres undefined),/,.,/,.,7.9µM
CCCN1C/C(=C/c2ccc3c(c2)OCO3)C(=O)/C(=C/c2ccc3c(c2)OCO3)C1,.[11.6 µM],18µM,.,.,?
Cc1ccc(NC(=O)CC2SC3=NCCN3C2=O)cc1 (centres undefined),.,.,.,.,7.94µM
O=C1C=C(Nc2ccccc2C(=O)O)c2ccccc2C1=O,.,.,.,.,?
COc1ccc(-c2nc(CNS(=O)(=O)c3cccc(F)c3)cs2)cc1,/,.,/,.,.
COC1CCC(OC2CC(C3(C)CCC4(CC(O)C(C)C(C(C)/C=C(\C)C(=O)C(C)CC(C)C(=O)O)O4)O3)OC3(OC(C4OC(O)(CO)C(C)CC4C)CC3C)C2C)OC1C (centres undefined),.,17.8µM,/,/,/
O=C(O)Cn1ncc2ccccc2c1=O,.,.,.,.,.
Cc1ccc(S(=O)(=O)CC#CCOC(=O)c2ccc([N+](=O)[O-])cc2)cc1,/,/,.,.,0.631µM
CCc1ccc2[nH]c(=O)c(CN(Cc3ccccc3OC)Cc3nnnn3Cc3ccco3)cc2c1,.,?,.,?,?
Cn1c(SCC(=O)NCc2ccco2)nnc1-c1c[nH]c2ccccc12,.,.,.,?,.
COc1ccccc1NC(=O)Nc1nc(CC(=O)Nc2ccc(N(C)C)cc2)cs1,17.8µM,.,.,?,.
SMILES,AMA1-RON2 inh,FMDV inh,AmpC no deterg,AmpC detergent,Sm TGR inh
CCCCC(=O)N/N=C/c1c(O)n(Cc2ccco2)c(=O)[nH]c1=O,.,.,.,?,?
O=C(Nc1ccc(S(=O)(=O)Nc2nccs2)cc1)c1nn(-c2ccc(F)cc2)ccc1=O,.,.,10µM,.,.
COc1cccc(NC(=O)CN(C)C(=O)c2cc(-c3ccco3)nc3ccccc23)c1,.,.,.,.,?
COc1cccc(/C=N/Nc2ccc(C(=O)O)cc2)c1O,.,3.55µM,.,.,.
COc1ccc(C(=O)/C=C/C(=O)N(CC(=O)NC2CCCCC2)CC2CCCO2)c(O)c1 (centres undefined),.,7.94µM,.,.,1.26µM
O=C1CCCN1CCCNC(=S)Nc1ccc(Br)cc1Cl,.,.,.,.,14µM
COc1ccc(-n2nc([N+](=O)[O-])c(=NCCc3ccc(C)cc3)n2O)cc1,?,.,.,.,.
Cc1cccc(NC(c2ccc(O)cc2)c2ccc3ccc(C)nc3c2O)n1 (centres undefined),.,.,.,.,0.355µM
O=C(/C=C/c1ccccc1)c1ccc(NC2=NCCCS2)cc1,.,.,28µM,?,.
COc1ccc(CCNC(=O)Cc2ccccc2)cc1OC,.,.,.,.,.
CCN(CC)CCNC(=O)C1CCN(S(=O)(=O)N2CCCCC2)CC1,.,.,0.282µM,.,.
CC(=O)c1cccc(NC(c2ccc(F)cc2)c2nnc(-c3ccccc3)o2)c1 (centres undefined),/,?,/,.,.
O=C(NCc1ccco1)C12CC3CC(C1)CC(C(=O)NCc1ccco1)(C3)C2,.,.,.,.,39.8µM
Cc1oc(-c2ccccc2NC(=O)C2CCCO2)nc1CNC(=O)c1[nH]c2c(C)ccc(C)c2c1C (centres undefined),/,.,/,/,/
COc1ccc(CNc2nc(-c3ccco3)nn2C(=O)c2ccccc2Cl)cc1,/,.,/,.,.
Cc1ccc(CN(Cc2cccn2-c2nnc(N3CCCC3=O)s2)C(=O)Nc2cc(C)cc(C)c2)cc1,/,.,/,.,.
COc1ccc(N2CCN(C(=O)c3cccnc3SCc3cccc(Br)c3)CC2)cc1,32µM,?,.,.,.
CC1=NNC(=O)/C1=C\c1cn(-c2ccccc2)nc1-c1ccc(F)cc1,.,11µM,.,.,.
CC(=O)N1CCC2(CC1)C(C#N)=C(N)Oc1n[nH]c(C(F)(F)F)c12,.,.,.,.,28µM
Oc1c(Br)cc(Cl)cc1C=Nc1ccc(N2CCOCC2)cc1,.,.,.,.,.
COc1nnc(-c2ccc(N3CCCCC3)c(NC(=O)c3ccc(Cl)cc3)c2)c2ccccc12,/,?,/,.,.
O=C(Cn1nc(Cl)nc1Cl)c1ccc(F)cc1,.,.,.,.,.
COc1ccc(C2C=C(c3ccc(Cl)cc3)Nc3nc(-c4ccc(Cl)cc4)nn32)cc1 (centres undefined),/,?,/,.,.
Cc1cc(C)cc(NC(=O)C(=O)NCC(c2cccnc2)N2CCc3ccccc32)c1 (centres undefined),/,.,/,.,.
CCC(c1c(C)[nH]oc1=O)c1c(C)[nH]oc1=O,.,.,.,.,25.1µM
SMILES,AMA1-RON2 inh,FMDV inh,AmpC no deterg,AmpC detergent,Sm TGR inh
COc1ccc(N2C(=O)CSC23C(=O)N(CC(=O)NCCc2ccccc2)c2ccccc23)cc1 (centres undefined),/,.,/,.,.
COC(=O)c1ccc(C(=O)OC)c(NC(=O)Oc2ccccc2)c1,.,.,.,.,.
CC1(C)CC(NC(=O)Nc2ccc([N+](=O)[O-])cc2)CC(C)(C)N1,.,.,.[11.4 µM],.,.
Cc1cc(N2CCCC2)nc2ccc(NC(=S)NC(C)C)cc12,.,.,.,.,12.6µM
CCOC(=O)c1cc2c(=O)n3ccccc3nc2n(CC(C)C)c1=NC(=O)COc1ccc(Cl)cc1,/,.,/,.,.
COC(=O)c1ccc(Cn2c(=O)cc(C(F)(F)F)c3c(C)nn(C)c32)cc1,/,.,/,.,.

# Screens deposited in PubChem by National Center for Advancing Translational Sciences (NCATS).
